TLR4-MyD88 inh: TLR4-MyD88 interaction inhibition; O00206; Cell-based TLR4-MyD88 binding inhibition assay; inhibition, % at 10 µM; actives 0.06% (n = 16,000); in the data active = inhibition above about 45%
S1P1 ag: activates the human S1P1 receptor | P21453 | S1P1 agonist cell-based reporter assay | activation, % at 4.5 µM | actives 1.5% (n = 16,000); in the data active = activation above about 80%
Target sequence (P21453 whole entry, looked up): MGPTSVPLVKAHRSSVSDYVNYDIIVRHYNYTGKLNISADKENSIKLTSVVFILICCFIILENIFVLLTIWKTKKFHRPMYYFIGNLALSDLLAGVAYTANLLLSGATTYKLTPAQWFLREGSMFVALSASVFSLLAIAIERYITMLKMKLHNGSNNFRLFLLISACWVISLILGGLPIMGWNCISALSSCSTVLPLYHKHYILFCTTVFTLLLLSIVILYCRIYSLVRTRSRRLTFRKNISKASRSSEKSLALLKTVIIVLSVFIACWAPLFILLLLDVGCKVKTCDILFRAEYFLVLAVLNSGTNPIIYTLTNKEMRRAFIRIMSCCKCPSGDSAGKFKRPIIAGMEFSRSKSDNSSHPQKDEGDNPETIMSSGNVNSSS
Nox1 inhibitor: human Nox1 inhibition; Q9Y5S8; HT29 cells, luminol chemiluminescence ROS; inhibition, % at 6.7 µM; actives 0.81% (n = 16,000); AID 1792
NOTCH ag: agonists of NOTCH signaling; NOTCH signaling luciferase reporter cells, luminescence; activation, % at 2.5 µM; actives 0.4% (n = 15,000); AID 434982; in the data active = activation above about 2.2%
Luminol counter: quenches luminol chemiluminescence in Nox1 counter-screen. HRP/luminol/H2O2 chemiluminescence counterscreen. inhibition, % at 6.7 µM. actives 0.4% (n = 16,000); also: reference of the scale not given here
OPRK1 antag MB: antagonists of human kappa opioid receptor OPRK1, Maybridge library | P41145 | OPRK1 cells, antagonist mode, fluorescence readout | inhibition, % at 9 µM | actives 0.4% (n = 16,000) | AID 652031; in the data active = inhibition above about 50%
A number is an active result; i = inactive; nt = no result given. The list is not random: actives were taken first. Their share in the collection is about 3.7%. Rule as the data show it, unless noted: active = inhibition above about 75%; inactive = the rest.

SMILES	TLR4-MyD88 inh	S1P1 ag	Nox1 inhibitor	NOTCH ag	Luminol counter	OPRK1 antag MB
NS(=O)(=O)c1ccc(NNC(=O)c2c(F)cccc2Cl)cc1	i	i	80.7	i	i	i
Cc1cc(C(=O)Nc2ccccc2N2CCCCC2)nn1C	i	i	i	i	i	i
Cc1c(C#N)c(=O)[nH]c2ccccc12	i	i	i	i	i	i
CC(C)NC(=O)NC1CCCCNC1=O (stereo unspecified)	i	i	i	i	i	i
Cc1noc(C)c1S(=O)(=O)Nc1ccccc1SCCS(=O)(=O)c1ccc(Cl)cc1	i	i	i	i	i	i
O=[N+]([O-])c1ccc(N2CCN(c3ccc([N+](=O)[O-])cc3CO)CC2)c(CO)c1	i	82.3	i	i	i	i
O=C1CNC(=S)N1CCc1ccc(O)c(O)c1	i	i	92.9	i	96.2	i
O=C(O)/C=C/C(=O)Nc1ccc(N2CCCCCC2)c(NC(=O)/C=C/C(=O)O)c1	i	i	i	2.4	i	i
O=c1oc2ccc([N+](=O)[O-])cc2cc1-n1cccc1	i	i	i	i	i	i
COc1ccc(-c2cc(C(F)(F)F)n3nc(C4CC4)cc3n2)cc1	i	85.0	i	i	i	i
Cc1cc(C(=O)NNC(=O)c2ccco2)nn1C(C)(C)C	i	i	i	i	i	i
CC1CN(c2ccc(NC(=S)NCc3ccco3)cc2)CC(C)O1 (stereo unspecified)	i	i	i	i	i	i
Nc1nnc(Sc2cc3c(cc2[N+](=O)[O-])C(=O)NC3=O)s1	i	i	76.0	i	i	i
O=[N+]([O-])c1cc(C2SCCS2)ccc1SCc1ccco1	i	99.5	i	i	i	i
COC(=O)c1sccc1Oc1ccc(Cl)cc1NC(=O)c1ccc(Cl)cc1	i	i	i	nt	i	i
O=C(NNc1c(Cl)cncc1Cl)c1ccc(F)cc1F	i	i	i	i	i	i
CCCCCCCCCCCC(=O)ON1C(=O)CCC1=O	i	i	i	i	i	50.5
Cc1nc(C(=O)O/N=C(\N)c2c(-c3c(Cl)cccc3Cl)noc2C)cs1	nt	i	i	i	i	i
Cc1cc(=O)n2c([nH]c3ccccc32)c1C#N	i	i	i	i	84.8	i
Nc1nc(NC2CCCCNC2=O)n[nH]1 (stereo unspecified)	i	i	92.5	i	i	i
O=C(c1ccc(OC(F)(F)F)cc1)c1ncc[nH]1	i	i	i	i	i	i
CCOc1ccccc1Nc1n[nH]c(=S)s1	i	i	88.5	i	i	i
Cc1ccc(C)c(CSc2nc(C3CCCCC3)c(C#N)c(=O)[nH]2)c1	i	97.0	i	i	i	i
CCOc1ccc(NC(=O)c2cc(C)n(C)n2)cc1	i	125.7	i	i	i	i
CCCCCCCCCCCC(=O)NN	i	i	i	i	i	i
SMILES	TLR4-MyD88 inh	S1P1 ag	Nox1 inhibitor	NOTCH ag	Luminol counter	OPRK1 antag MB
N/C(=N\OC(=O)c1ccc(OCC(F)(F)F)nc1)c1cccc(Cl)c1	i	94.7	i	i	i	i
Oc1ccccc1N=CC=Nc1ccccc1O	i	i	96.1	i	i	i
O=c1c2cc([N+](=O)[O-])ccc2oc2ncccc12	i	i	i	3.0	i	i
c1ccc(-c2cc3ncnc(NCc4ccc5c(c4)OCO5)c3s2)cc1	i	i	i	i	i	61.0
CS(=O)(=O)N1CCN(c2ncc(C(F)(F)F)cc2Cl)CC1	i	i	i	i	i	i
Cc1cc(NC(=O)Nc2ccccc2Oc2ccccc2)c(C(F)(F)F)o1	i	i	i	i	i	i
COc1ccc(Cc2nc(-c3ccc(Cl)cc3)cs2)cc1	i	i	i	i	i	i
COCCOc1cc2ncnc(N3CCC(C(=O)O)CC3)c2cc1OCCOC	i	113.4	i	i	i	i
CC(C)(C)c1cc2nc(C(F)(F)F)cc(NNC(=O)Nc3ccc(OC(F)(F)F)cc3)n2n1	i	82.0	88.1	i	i	i
COc1ccc(-c2nc(-c3ccc(OS(=O)(=O)N(C)C)cc3)no2)cc1OC	nt	107.3	i	i	i	i
O=C(NNc1cc(Cl)cc(Cl)c1)c1ccc(F)cc1F	i	i	i	i	75.5	i
Cc1cc(/C(N)=N/OC(=O)c2cccc(Cl)c2)no1	i	i	i	i	i	i
CC1CN(c2ccc(NC(=S)NN)cc2)CC(C)O1 (stereo unspecified)	i	i	101.7	i	i	i
N#C/C(=C\c1csc([N+](=O)[O-])c1)S(=O)(=O)c1ccc(Cl)cc1	i	i	i	i	i	i
COc1ccc(-c2nc(-c3cccc(C)c3)no2)cc1OC	i	96.8	i	i	i	i
COc1ccc(/C=C/c2nc(-c3ccc(OS(=O)(=O)N(C)C)cc3)no2)c(Cl)c1OC	i	i	i	i	i	i
COc1cccc(C2Nc3ccccc3C(=O)N2NS(=O)(=O)c2ccc(C)cc2)c1O (stereo unspecified)	i	i	i	i	99.5	i
S=C(NCc1ccco1)Nc1cccnc1	i	119.7	i	i	i	i
Cc1cc(C(=O)NNS(=O)(=O)c2cccc3cccnc23)nn1C(C)(C)C	i	i	i	3.2	i	i
CC(C)(C)c1ccc(C(=O)c2ncc[nH]2)cc1	i	102.8	i	i	i	i
N#CC(C#N)=CNC(CO)C(O)c1ccc([N+](=O)[O-])cc1 (stereo unspecified)	i	i	i	i	i	i
Cc1nc(COc2cc(C)c(Cl)c(C)c2Cl)cs1	i	i	i	i	i	i
CCOC(=O)c1ccc(N2CCOCC2)c(NC(=S)Nc2cccc(SC)c2)c1	i	i	i	i	i	i
Cc1cc(OCc2ccccc2)ccc1[N+](=O)[O-]	i	i	i	2.5	i	i
COc1ccc(-c2noc(-c3ccccc3)n2)cc1OC1CCCC1	i	98.3	i	i	i	i
SMILES	TLR4-MyD88 inh	S1P1 ag	Nox1 inhibitor	NOTCH ag	Luminol counter	OPRK1 antag MB
C/C(=N\OCc1ccc(C(=O)N2CCOCC2)o1)c1cccc(C(F)(F)F)c1	i	i	i	i	i	i
Cc1nnsc1C(=O)N=S(C)(=O)c1ccccc1 (stereo unspecified)	i	i	i	i	i	i
O=C(Nc1ccccn1)c1cc(-c2ccccc2)c(C(F)(F)F)s1	i	87.3	i	i	i	i
COC(=O)c1cc(NC(=O)/C=C/C(=O)O)ccc1N1CCOCC1	i	i	i	i	i	i
CCOC(=O)C1CCN(c2ccc(C(C)=O)cc2NC(=S)Nc2cc(Cl)ccc2Cl)CC1	i	i	i	5.9	i	i
O=S(=O)(Oc1ccc2nonc2c1)c1ccc(Cl)s1	i	i	i	i	i	i
Cc1ccc(S(=O)(=O)NC(=O)NCC2CCN(S(=O)(=O)c3ccccc3)CC2)cc1	i	i	i	i	i	i
COc1ccc(-c2cc(-c3ccc(OC)cc3)c3c(=O)n(C)c(=O)n(C)c3n2)cc1	nt	81.2	i	i	i	i
CN(C)c1cc(Nc2ccccc2)c2c(=O)n(C)c(=O)n(C)c2n1	i	i	i	i	i	i
C/S(=N\S(=O)(=O)c1ccc(Cl)cc1)c1sc(Cl)c2c1C(=O)CC(C)(C)C2 (stereo unspecified)	i	82.6	i	i	i	i
S=c1[nH]nc(NCCc2ccc(Cl)cc2)s1	i	i	i	i	i	i

Compound activity from PubChem.
